Assay in all cases: DAPPL (digital affinity profiling via proximity ligation, sequencing); 10 mM Tris-HCl pH 7.5, 50 mM NaCl, 1 mM DTT, 4% glycerol, room temperature, 30 min; GST-TFs on glutathione beads, 16-mer random dsDNA library, 0.1% formaldehyde crosslink after washing; high values mean tight binding
The target of assay [1] is T1, FLI1 (Homo sapiens, UniProt Q01543 1-452).
T1 sequence: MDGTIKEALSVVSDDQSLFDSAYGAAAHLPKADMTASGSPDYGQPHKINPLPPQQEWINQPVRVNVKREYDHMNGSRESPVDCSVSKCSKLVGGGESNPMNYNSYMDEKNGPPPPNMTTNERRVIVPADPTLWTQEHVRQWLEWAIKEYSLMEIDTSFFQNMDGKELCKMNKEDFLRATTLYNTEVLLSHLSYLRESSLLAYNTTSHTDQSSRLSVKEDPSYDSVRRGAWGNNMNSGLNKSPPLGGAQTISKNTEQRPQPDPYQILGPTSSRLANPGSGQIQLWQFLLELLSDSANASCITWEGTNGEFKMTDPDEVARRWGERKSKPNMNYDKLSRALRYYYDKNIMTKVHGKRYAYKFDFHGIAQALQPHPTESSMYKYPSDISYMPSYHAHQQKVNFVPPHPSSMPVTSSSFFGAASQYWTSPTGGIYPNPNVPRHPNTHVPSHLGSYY
To be noted: protein: recombinant; tags: N-terminal GST; dsDNA, one strand shown. The gist of the method:
(§1)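 Pools were built from human transcription factors expressed in yeast as GST fusions, captured on glutathione beads and DNA-barcoded, along with a tag-only sample. Incubation with 200 nmole of a 16-mer random double-stranded DNA library lasted 30 min at room temperature in Tris/NaCl/DTT/glycerol buffer, and was followed by washing, 0.1% formaldehyde crosslinking, proximity ligation, PCR amplification and Illumina NextSeq500 sequencing. Binding signal is the quotient of each hexamer's read frequency for a factor and its frequency for the tag-only sample.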

The target of assay [2] is T2, ELK1 (Homo sapiens, UniProt P19419 1-428).
T2 sequence: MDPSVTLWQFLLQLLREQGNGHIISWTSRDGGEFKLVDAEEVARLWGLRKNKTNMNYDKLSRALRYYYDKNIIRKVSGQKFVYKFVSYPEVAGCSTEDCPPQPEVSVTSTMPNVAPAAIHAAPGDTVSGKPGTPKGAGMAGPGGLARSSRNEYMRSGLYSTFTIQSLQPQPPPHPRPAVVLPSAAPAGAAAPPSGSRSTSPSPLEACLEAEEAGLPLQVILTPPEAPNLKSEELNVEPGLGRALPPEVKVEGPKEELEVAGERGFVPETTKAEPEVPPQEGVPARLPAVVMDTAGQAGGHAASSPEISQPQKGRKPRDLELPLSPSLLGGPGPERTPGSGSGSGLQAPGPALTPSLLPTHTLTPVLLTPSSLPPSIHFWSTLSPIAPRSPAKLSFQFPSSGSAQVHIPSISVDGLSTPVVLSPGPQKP
To be noted: protein: recombinant; tags: N-terminal GST; dsDNA, one strand shown. In short, it runs like this: as §1

For assay [3], the target named is T3, GABPA (Homo sapiens, UniProt Q06546 1-454).
T3 sequence: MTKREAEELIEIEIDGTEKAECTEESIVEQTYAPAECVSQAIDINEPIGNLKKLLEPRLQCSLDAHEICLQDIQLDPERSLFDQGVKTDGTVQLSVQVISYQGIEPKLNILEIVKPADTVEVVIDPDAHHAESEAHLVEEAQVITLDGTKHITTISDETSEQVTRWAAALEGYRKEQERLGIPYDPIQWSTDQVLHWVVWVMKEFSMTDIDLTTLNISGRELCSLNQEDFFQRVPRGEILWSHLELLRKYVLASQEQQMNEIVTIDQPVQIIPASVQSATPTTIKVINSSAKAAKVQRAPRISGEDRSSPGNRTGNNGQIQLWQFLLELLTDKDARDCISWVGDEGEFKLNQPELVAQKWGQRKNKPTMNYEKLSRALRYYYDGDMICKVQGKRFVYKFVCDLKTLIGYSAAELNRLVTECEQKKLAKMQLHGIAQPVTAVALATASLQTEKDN
To be noted: protein: recombinant; tags: N-terminal GST; dsDNA, one strand shown. The gist of the method:
as §1

The target in assay [4] is T4, ERG (Homo sapiens, UniProt P11308 1-479).
T4 sequence: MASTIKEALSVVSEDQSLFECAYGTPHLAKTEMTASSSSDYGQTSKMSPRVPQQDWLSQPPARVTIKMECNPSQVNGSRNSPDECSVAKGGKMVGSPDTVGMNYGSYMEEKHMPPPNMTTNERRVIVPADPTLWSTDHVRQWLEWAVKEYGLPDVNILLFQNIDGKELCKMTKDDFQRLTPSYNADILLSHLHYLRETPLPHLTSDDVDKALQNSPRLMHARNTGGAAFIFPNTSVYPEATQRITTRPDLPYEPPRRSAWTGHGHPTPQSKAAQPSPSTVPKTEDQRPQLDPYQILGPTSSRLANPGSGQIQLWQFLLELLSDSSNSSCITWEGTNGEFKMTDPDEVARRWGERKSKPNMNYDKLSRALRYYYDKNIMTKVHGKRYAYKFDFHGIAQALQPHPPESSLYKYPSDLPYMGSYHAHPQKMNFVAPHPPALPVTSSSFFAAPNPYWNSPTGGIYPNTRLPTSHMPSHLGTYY
To be noted: protein: recombinant; tags: N-terminal GST; dsDNA, one strand shown. In short, it runs like this:
as §1

For assay [5], the target named is ELF1 (Homo sapiens, UniProt P32519 1-619). The note with it: protein: recombinant; tags: N-terminal GST; dsDNA, one strand shown. In short, it runs like this:
as §1

The target of assay [6] is T5, EHF (Homo sapiens, UniProt Q9NZC4 1-300).
T5 sequence: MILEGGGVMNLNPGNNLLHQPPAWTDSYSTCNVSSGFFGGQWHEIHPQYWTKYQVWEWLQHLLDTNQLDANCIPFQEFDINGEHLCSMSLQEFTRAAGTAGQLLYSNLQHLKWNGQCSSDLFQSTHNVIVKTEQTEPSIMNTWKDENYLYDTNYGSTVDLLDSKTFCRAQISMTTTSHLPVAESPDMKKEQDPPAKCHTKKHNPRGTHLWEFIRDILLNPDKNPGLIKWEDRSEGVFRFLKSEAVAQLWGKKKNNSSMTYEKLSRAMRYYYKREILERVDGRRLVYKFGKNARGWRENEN
To be noted: protein: recombinant; tags: N-terminal GST; dsDNA, one strand shown. In short, it runs like this: as §1

Assay [7] has as its target SPI1 (Homo sapiens, UniProt P17947 1-270). The note with it: protein: recombinant; tags: N-terminal GST; dsDNA, one strand shown. The gist of the method:
as §1

Assay [8] addresses SPIB (Homo sapiens, UniProt Q01892 1-262). The note with it: protein: recombinant; tags: N-terminal GST; dsDNA, one strand shown. In short, it runs like this: as §1
In assay [9] the target is T6, ELK3 (Homo sapiens, UniProt P41970 1-407).
T6 sequence: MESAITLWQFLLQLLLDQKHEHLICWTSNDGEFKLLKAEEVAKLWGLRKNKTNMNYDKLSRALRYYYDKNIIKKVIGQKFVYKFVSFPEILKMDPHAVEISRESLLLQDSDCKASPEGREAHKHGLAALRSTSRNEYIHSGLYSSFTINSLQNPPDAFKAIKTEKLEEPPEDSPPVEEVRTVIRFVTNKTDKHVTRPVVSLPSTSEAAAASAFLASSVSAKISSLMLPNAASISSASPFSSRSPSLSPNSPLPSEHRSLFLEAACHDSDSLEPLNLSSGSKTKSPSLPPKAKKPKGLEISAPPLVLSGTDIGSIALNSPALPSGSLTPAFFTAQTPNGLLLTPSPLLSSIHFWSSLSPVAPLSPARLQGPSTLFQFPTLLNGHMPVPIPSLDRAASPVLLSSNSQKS
The note with it: protein: recombinant; tags: N-terminal GST; dsDNA, one strand shown. The gist of the method: as §1

In assay [10] the target is T7, FEV (Homo sapiens, UniProt Q99581 1-238).
T7 sequence: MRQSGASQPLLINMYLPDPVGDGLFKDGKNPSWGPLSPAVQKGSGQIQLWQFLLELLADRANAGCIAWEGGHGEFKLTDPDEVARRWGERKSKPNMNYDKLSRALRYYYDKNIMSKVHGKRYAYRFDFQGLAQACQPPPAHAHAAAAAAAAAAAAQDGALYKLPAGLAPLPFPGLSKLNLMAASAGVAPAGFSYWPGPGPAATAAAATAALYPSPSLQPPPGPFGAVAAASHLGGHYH
The note with it: protein: recombinant; tags: N-terminal GST; dsDNA, one strand shown. The gist of the method:
as §1

Assay [11] deals with ETV5 (Homo sapiens, UniProt P41161 1-510). The note with it: protein: recombinant; tags: N-terminal GST; dsDNA, one strand shown. In short, it runs like this:
as §1

Assay [12] concerns the target HSF1 (Homo sapiens, UniProt Q00613 1-529). The note with it: protein: recombinant; tags: N-terminal GST; chain copies: 3; dsDNA, one strand shown. The gist of the method: as §1
Assay [13] has as its target T8, SPIC (Homo sapiens, UniProt Q8N5J4 1-248).
T8 sequence: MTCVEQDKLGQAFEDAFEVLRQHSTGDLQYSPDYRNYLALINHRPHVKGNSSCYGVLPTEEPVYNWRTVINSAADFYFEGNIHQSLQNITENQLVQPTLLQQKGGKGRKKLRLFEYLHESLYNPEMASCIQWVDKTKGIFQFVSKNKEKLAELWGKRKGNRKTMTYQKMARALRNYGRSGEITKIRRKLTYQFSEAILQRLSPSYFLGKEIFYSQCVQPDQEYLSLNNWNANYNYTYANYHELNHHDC
The note with it: protein: recombinant; tags: N-terminal GST; dsDNA, one strand shown. In short, it runs like this:
as §1

Assay [14] addresses ELF4 (Homo sapiens, UniProt Q99607 1-663). The note with it: protein: recombinant; tags: N-terminal GST; dsDNA, one strand shown. In short, it runs like this:
as §1

Assay [15] addresses T9, ELK4 (Homo sapiens, UniProt P28324-2 1-405).
T9 sequence: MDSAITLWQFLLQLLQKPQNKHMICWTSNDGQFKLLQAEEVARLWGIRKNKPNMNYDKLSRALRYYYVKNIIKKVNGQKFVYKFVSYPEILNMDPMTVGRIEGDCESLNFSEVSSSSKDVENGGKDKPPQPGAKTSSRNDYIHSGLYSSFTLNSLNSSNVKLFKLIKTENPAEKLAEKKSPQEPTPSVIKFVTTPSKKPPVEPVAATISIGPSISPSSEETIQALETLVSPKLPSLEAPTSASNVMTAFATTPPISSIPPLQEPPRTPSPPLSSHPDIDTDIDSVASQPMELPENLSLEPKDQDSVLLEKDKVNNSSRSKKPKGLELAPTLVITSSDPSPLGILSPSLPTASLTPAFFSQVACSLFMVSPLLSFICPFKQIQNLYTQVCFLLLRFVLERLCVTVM
To be noted: protein: recombinant; tags: N-terminal GST; dsDNA, one strand shown. In short, it runs like this: as §1

In assay [16] the target is T10, ETV2 (Homo sapiens, UniProt O00321 1-342).
T10 sequence: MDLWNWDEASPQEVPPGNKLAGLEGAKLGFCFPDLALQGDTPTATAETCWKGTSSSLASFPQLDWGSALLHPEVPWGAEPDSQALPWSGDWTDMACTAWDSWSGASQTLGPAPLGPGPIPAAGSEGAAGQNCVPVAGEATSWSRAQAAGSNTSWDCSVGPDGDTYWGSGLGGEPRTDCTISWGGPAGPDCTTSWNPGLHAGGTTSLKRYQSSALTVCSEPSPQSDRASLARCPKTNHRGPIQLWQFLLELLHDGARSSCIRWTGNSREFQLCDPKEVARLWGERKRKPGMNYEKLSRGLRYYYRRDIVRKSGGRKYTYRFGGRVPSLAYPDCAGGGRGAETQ
To be noted: protein: recombinant; tags: N-terminal GST; dsDNA, one strand shown. The gist of the method: as §1

For assay [17], the target named is T11, ELF3 (Homo sapiens, UniProt P78545 1-371).
T11 sequence: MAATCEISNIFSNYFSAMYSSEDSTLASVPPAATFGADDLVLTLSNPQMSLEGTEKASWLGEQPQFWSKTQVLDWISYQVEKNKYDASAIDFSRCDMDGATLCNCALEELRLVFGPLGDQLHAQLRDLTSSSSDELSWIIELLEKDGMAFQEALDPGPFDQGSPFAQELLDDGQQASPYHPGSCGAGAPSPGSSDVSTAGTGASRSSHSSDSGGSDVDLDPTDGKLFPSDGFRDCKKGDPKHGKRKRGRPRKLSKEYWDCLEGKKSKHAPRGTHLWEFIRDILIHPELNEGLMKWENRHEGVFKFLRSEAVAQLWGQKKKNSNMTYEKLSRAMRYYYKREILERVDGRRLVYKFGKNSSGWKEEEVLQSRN
To be noted: protein: recombinant; tags: N-terminal GST; dsDNA, one strand shown. In short, it runs like this: as §1

Assay [18] addresses ETV1 (Homo sapiens, UniProt P50549 1-477). To be noted: protein: recombinant; tags: N-terminal GST; dsDNA, one strand shown. The gist of the method:
as §1

Chain of HSF1 (Q00613 whole entry): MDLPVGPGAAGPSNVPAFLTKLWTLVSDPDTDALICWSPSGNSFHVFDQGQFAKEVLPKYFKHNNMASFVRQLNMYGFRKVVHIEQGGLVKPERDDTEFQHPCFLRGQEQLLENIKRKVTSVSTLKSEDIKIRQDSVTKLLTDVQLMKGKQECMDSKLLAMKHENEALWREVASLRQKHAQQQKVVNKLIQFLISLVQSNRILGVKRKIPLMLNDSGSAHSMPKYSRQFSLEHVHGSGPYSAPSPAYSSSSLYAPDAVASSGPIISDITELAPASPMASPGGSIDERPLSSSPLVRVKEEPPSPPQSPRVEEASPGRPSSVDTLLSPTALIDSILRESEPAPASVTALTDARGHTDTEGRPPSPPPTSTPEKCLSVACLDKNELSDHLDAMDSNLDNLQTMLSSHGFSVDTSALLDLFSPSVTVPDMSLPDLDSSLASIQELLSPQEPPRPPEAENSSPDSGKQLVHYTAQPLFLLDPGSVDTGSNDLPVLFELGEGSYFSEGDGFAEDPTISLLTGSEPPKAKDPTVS
Chain of ETV5 (P41161 whole entry): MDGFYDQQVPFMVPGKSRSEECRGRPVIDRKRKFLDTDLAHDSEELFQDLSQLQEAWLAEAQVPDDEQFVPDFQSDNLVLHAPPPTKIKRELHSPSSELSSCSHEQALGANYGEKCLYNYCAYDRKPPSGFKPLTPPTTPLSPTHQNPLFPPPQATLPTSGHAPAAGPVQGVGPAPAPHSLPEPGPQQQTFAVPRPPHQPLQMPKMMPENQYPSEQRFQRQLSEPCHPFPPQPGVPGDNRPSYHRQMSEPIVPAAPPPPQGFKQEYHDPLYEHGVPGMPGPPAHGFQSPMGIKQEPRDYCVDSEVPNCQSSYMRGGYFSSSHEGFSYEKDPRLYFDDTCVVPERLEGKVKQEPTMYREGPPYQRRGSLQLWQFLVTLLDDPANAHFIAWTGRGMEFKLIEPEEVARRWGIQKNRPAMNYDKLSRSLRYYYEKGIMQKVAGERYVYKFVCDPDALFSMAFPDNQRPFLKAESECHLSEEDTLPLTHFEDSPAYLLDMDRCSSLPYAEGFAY
Chain of SPIB (Q01892 whole entry): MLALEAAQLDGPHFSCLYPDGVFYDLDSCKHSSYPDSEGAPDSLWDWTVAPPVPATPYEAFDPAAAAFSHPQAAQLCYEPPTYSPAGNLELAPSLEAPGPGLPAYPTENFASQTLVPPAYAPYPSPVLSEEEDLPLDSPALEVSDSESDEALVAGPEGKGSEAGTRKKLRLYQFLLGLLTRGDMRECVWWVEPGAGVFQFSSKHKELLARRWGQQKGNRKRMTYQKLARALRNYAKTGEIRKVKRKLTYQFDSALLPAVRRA
Chain of ELF1 (P32519 whole entry): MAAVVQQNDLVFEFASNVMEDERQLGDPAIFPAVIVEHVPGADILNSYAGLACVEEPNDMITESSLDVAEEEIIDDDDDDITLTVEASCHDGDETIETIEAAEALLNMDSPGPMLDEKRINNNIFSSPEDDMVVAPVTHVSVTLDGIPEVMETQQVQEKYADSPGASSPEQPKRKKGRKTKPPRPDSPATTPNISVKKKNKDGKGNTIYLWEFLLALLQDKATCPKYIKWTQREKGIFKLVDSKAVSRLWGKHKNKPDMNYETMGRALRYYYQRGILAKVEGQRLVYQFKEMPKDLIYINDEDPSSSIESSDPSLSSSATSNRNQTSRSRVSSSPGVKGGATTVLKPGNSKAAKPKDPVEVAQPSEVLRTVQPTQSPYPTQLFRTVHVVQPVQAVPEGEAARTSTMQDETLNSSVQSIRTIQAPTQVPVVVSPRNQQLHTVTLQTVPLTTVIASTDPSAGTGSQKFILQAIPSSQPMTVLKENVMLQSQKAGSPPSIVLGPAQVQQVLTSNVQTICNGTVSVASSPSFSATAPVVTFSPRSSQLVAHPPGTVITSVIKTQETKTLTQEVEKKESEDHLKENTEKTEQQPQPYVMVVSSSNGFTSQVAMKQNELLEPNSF
Chain of ELF4 (Q99607 whole entry): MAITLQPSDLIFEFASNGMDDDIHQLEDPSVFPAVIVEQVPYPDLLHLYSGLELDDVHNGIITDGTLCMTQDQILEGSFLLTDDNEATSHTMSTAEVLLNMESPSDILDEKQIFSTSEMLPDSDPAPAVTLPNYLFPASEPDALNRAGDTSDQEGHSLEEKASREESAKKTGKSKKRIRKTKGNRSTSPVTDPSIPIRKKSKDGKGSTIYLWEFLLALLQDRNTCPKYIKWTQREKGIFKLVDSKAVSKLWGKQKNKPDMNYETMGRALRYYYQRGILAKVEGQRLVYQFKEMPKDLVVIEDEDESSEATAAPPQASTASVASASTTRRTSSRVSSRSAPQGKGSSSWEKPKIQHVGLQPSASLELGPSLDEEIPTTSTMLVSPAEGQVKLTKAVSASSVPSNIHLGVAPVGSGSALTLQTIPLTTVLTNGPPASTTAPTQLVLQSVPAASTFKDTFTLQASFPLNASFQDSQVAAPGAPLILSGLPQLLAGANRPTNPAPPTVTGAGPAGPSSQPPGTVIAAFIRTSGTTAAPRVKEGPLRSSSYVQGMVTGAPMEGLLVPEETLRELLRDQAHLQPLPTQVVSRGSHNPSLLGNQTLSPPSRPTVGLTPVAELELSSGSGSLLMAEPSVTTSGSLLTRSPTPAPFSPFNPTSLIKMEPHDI
Chain of ETV1 (P50549 whole entry): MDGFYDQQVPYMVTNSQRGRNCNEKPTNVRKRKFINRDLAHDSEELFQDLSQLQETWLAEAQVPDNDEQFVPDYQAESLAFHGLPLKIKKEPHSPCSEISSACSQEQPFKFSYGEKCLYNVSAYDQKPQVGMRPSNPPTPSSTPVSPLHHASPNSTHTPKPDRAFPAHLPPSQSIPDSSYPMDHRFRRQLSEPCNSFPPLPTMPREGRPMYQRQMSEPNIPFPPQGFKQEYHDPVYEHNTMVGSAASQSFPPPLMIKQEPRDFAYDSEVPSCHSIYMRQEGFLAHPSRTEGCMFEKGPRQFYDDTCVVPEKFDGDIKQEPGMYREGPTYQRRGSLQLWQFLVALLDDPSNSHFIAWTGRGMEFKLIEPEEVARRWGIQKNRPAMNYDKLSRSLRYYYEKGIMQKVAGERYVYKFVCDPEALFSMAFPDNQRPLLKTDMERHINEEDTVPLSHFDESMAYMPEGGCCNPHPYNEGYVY

In the case of TTCCGT, the binding signal in assay [1] is 1.79 fold enrichment (6-mer frequency, TF over GST control); in assay [2], 2.11 fold enrichment (6-mer frequency, TF over GST control); in assay [3] it was 1.76 fold enrichment (6-mer frequency, TF over GST control); in assay [4], 2.13 fold enrichment (6-mer frequency, TF over GST control); in assay [5] it was 1.74 fold enrichment (6-mer frequency, TF over GST control); in assay [6], 2 fold enrichment (6-mer frequency, TF over GST control). Also, the binding signal in assay [7] is 2.14 fold enrichment (6-mer frequency, TF over GST control); in assay [8], 2.07 fold enrichment (6-mer frequency, TF over GST control); in assay [9], 1.86 fold enrichment (6-mer frequency, TF over GST control); in assay [10], 1.86 fold enrichment (6-mer frequency, TF over GST control); in assay [11], 1.99 fold enrichment (6-mer frequency, TF over GST control); in assay [12] it was 1.02 fold enrichment (6-mer frequency, TF over GST control). In addition, the binding signal in assay [13] was 2.02 fold enrichment (6-mer frequency, TF over GST control); in assay [14], 1.67 fold enrichment (6-mer frequency, TF over GST control); in [15], 1.89 fold enrichment (6-mer frequency, TF over GST control); in assay [16] it was 1.88 fold enrichment (6-mer frequency, TF over GST control); in assay [17] it was 1.74 fold enrichment (6-mer frequency, TF over GST control); in assay [18], 1.82 fold enrichment (6-mer frequency, TF over GST control).

The record behind these values is paper PMC7862700, “An all-to-all approach to the identification of sequence-specific readers for epigenetic DNA modifications on cytosine”.
